# Laboratory results published in the supplement of paper PMC6555819.
# How the values were obtained:
# Assay in all cases: PBM binding z-score (relative to random genomic background probes); higher = stronger binding; sequences stand for … in GC…GCGATTGACAGCGTAGAATGAAGG
# [1] = system: RARb homodimer (NR concentration 270 nM)
# Summary of the method: (§1)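 Binding z-scores were set against random background probes. The data came from custom Agilent 4×180K protein-binding microarrays carrying double-stranded probes with 34-nt variable regions, incubated 1 h with ligand-free nuclear receptor dimers. Partner-specific antibodies detected binding, and scanned fluorescence was regression-normalized.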
# [2] = system: RARg:RXRa (NR concentration 270 nM, RXRa partner concentration 90 nM)
# Summary of the method: as §1
# [3] = system: RARg homodimer (NR concentration 270 nM)
# Summary of the method: as §1
# [4] = system: RXRa DBDmut IVT, anti-RXR (DBD mutation: RXRa K156A/R161A, NR concentration 90 nM)
# Summary of the method: as §1
# [5] = system: RXRa homodimer (NR concentration 180 nM)
# Summary of the method: as §1
# [6] = system: THRa:RXRa (NR concentration 90 nM, RXRa partner concentration 90 nM)
# Summary of the method: as §1
# [7] = system: THRa homodimer (NR concentration 90 nM)
# Summary of the method: as §1
# [8] = system: VDR homodimer (NR concentration 270 nM)
# Summary of the method: as §1
Sequence,PBM binding z-score [1],PBM binding z-score [2],PBM binding z-score [3],PBM binding z-score [4],PBM binding z-score [5],PBM binding z-score [6],PBM binding z-score [7],PBM binding z-score [8]
ATCTCTTGGTAACCAAGTTCAGTGAATGCCGAAC,1.4,0.23,0.417,1.2,0.509,0.819,0.000236,2.57
GCAGATAGGTAATACAAGGTGAAAGTCCGATTGT,0.807,0.57,0.471,-0.0602,0.646,4.12,0.853,0.0811
CGAACGAGGGCATGATTTGATAGCAAATGCCGAT,0.522,0.771,1.19,1.99,0.631,0.985,-0.278,0.561
CCTAGTTGGTCAAGGCCACACACGCTATAGGTAC,1.52,0.785,1.19,0.685,0.442,1.07,1.18,0.836
GCTAGTTGGTCAGTAAAAGGTCACACAACGGTCG,5.29,5.75,5.52,0.797,5.56,3.76,1.74,1.75
TCTCGGAGGGCACGAAAGGTCAGAGCTCGACATC,5.03,6.01,6.16,1.09,5.58,4.4,0.163,1.1
ATCCCTAGGTAAAAGTTCAGTGAATCCCGAGGAT,2.41,1.53,1.73,0.406,1.39,1.13,0.117,1.71
CGAACTCGGTCATTGACAGGACAGTGAATAGTAA,1.42,2.12,2.49,0.678,0.736,0.661,-0.331,0.676
CCTACTGGGCCAAACAGGTCATTGATGCCGATAA,2.13,1.56,1.36,0.175,1.38,1.39,0.0902,1.53
TCGTGTAGGTTAGTCGGGGCATTCAGCCAACATA,1.23,0.373,0.49,1.14,0.427,1.55,0.941,1.28
CTACCAAGGTGAACAAGGTCATTGATTACTATTC,3.82,3.75,3.4,2.28,4.27,4.18,3.41,4.4
CTCGAAAGGTCTTGCTCAGGTGAGTATACCAAAC,1.29,1.52,1.33,0.0538,0.775,2.67,0.893,-0.0365
AGATTGAGGTTATACGTAGATCAGGGAAGAAAGT,0.842,1.71,0.96,1.28,2.2,2.24,0.943,0.908
GCAAATAGGTAATACAAGGTGAAAGTCCGATTGT,0.898,0.546,0.597,0.463,0.951,4.22,0.778,-0.442
GCTCGGTGGACAAGGTCAGAGCTTTGTCCGTAGA,2.7,2.44,2.14,0.246,1.96,2.48,1.14,0.24
TCTAGCAGGCCAGAGGGTCACTCTAGAGGTACGG,2.57,2.42,1.97,0.248,2.34,1.4,-0.529,0.422
AGAATGAGGTTACCAAAGATGAGGGAAACGCTTG,0.76,1.85,1.54,1.22,2.43,2.55,0.977,0.767
CAAACTAGATCAAGAGGTCAAAGTCCGCTTCCCG,4.71,4.84,3.96,1.69,5.73,3.93,1.67,3.23
TCTCGTAGATCAATAGAGGTTAAGAAAGTGCGCT,0.966,0.48,0.249,0.754,1.19,2.07,-0.641,0.163
ACCATTAGTTGACTTAGGGCAACCGATACGACGC,1.34,0.733,0.851,0.744,0.478,1.61,0.915,0.163
ACTATTAGTAGAGACGAGGGCAACCGATAGGTTG,0.968,0.616,0.804,0.392,0.661,0.934,0.11,0.675
CAAACTAGGTCACAGAGGTCATAGTCCGTGCGTA,5.33,6.83,7.33,3.4,7.32,4.76,3.22,7.02
ATCGAAAGGTCGTGAGGTTAGTATACAGAAAGGC,3.14,4.88,4.09,1.9,5.43,3.2,1.07,1.84
ACTAGCAGGCCAAGTTTGGGTCATTCAAACAAAG,2.24,2.22,1.29,-0.125,0.803,2.55,0.849,0.69
TGAATGAGGTTAAAGATCAGGGAGCGTGGCGTCG,0.534,1.95,0.676,0.869,3.86,2.43,0.271,-0.0422
TCAGACAGGTGAAGGTAACTCACGTACGCAGTCG,0.616,0.706,0.586,1.3,0.939,0.624,0.0497,-0.22
ATCTCTAGGTAACCACGTTCAGTGAATGCCGAAC,0.366,0.142,0.288,-0.101,0.112,0.672,0.721,0.344
GCTTACGGGTCAAAGGCTATAGCATGAATAGAAT,2.54,4.79,4.31,1.73,6.17,2.45,-0.68,0.708
